Experimental data: PubChem BioAssay (NCI)
Values joined by “and” are separate entries in the source; they are usually repeats but may differ in a detail not shown here. Equal values may be shown once. The panel holds about 79,000 compounds, 15% with a hit somewhere; the sample as a whole holds those more often. Unmarked numbers belong to inactive results. Active and inactive are the calls of the source. Rule as the data show it: active = growth inhibition above about 70%; inactive = the rest.

Assays:
[1] = NCI Yeast Anticancer Drug Screen. Data for the rad50 strain (AID 155);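 also: 0% = growth of vehicle-only cultures of the same strain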; conditions: S. cerevisiae rad50 strain growth inhibition, stronger effect = higher value
Method in brief: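 Vehicle-treated cultures provide the reference for the growth inhibition reported for compound-exposed, repair-deficient yeast.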

[2] = NCI Yeast Anticancer Drug Screen. Data for the mec2-1 strain (AID 157); conditions: S. cerevisiae mec2-1 strain, stronger effect = higher value
Method in brief: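 Test agents were screened against the mec2-1 yeast strain, with defined DNA repair or cell cycle alteration. Growth was scored as inhibition against vehicle-only controls.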

[3] = NCI Yeast Anticancer Drug Screen. Data for the sgs1 mgt1 strain (AID 161);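 also: 0% = growth of cultures given vehicle only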; conditions: S. cerevisiae sgs1 mgt1 strain, stronger effect = higher value
Method in brief: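 Mutant yeast exposed to compound; growth scored against vehicle-only wells.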

[4] = NCI Yeast Anticancer Drug Screen. Data for the cln2 rad14 strain (AID 165);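 also: 0% = growth equal to vehicle treated cultures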; conditions: S. cerevisiae cln2 rad14 strain, stronger effect = higher value
Method in brief: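 Growth of compound-exposed yeast (cln2 rad14 genotype) measured and expressed as inhibition relative to vehicle.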

[5] = NCI Yeast Anticancer Drug Screen. Data for the bub3 strain (AID 167); conditions: S. cerevisiae bub3 mutant strain, stronger effect = higher value
Method in brief: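 Mutant yeast screening strain plus compound; vehicle-treated cultures serve as the 0% inhibition reference.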

[6] = NCI Yeast Anticancer Drug Screen. Data for the mlh1 rad18 strain (AID 175); conditions: S. cerevisiae mlh1 rad18 strain growth inhibition, stronger effect = higher value
Method in brief: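 In this whole-cell yeast screen, a strain with altered DNA damage repair is challenged with compound, and its growth is measured against matched vehicle-treated controls.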

[7] = at 5.0 µM (retest, dose inferred, filed as 0.5)
[8] = at 50.0 µM (retest, dose inferred, filed as 5.0)

Structure (SMILES) | growth inhibition [1, 7] | growth inhibition [1, 8] | growth inhibition ([1]; at 50.0 µM) | growth inhibition [2, 7] | growth inhibition [2, 8] | growth inhibition ([2]; at 50.0 µM) | growth inhibition [3, 7] | growth inhibition [3, 8] | growth inhibition ([3]; at 50.0 µM) | growth inhibition [4, 7] | growth inhibition [4, 8] | growth inhibition ([4]; at 50.0 µM) | growth inhibition [5, 7] | growth inhibition [5, 8] | growth inhibition ([5]; at 50.0 µM) | growth inhibition [6, 7] | growth inhibition [6, 8] | growth inhibition ([6]; at 50.0 µM)
COC(=O)C(Cl)(Br)CCl (stereo unspecified) | 13% | 85% (active) | 68.5% | 6% | 86% (active) | 79.7% (active) | 4% | 49% | 42.1% | 3% | 65% | 12.3% | 9% | 95% (active) | 43% | 8% | 81% (active) | 38.7%
CC(=O)OC1C(O)C(C)OC(OC2C(OC(=O)C3CCC4C(C3)OC3(CC(OC(=O)/C=C/c5ccccc5)C(C)CO3)C43CO3)OC(C)C(O)C2OC(C)=O)C1O (stereo unspecified) | -20% | 96% (active) | 91% (active) | 10% | 98% (active) | 92.7% (active) | -5% | 95% (active) | 93% (active) | 24% | 96% (active) | 90.1% (active) | 6% | 98% (active) | 92.2% (active) | -1% | 97% (active) | 91.6% (active)
O=C1C(Br)=CC2(C=C1Br)CCNc1c(O)c3c4c(c12)=NCCC=4C=N3 | 31% | 72% (active) | 57.9% | 15% | 44% | 46.5% | 17% | 71% (active) | 54.2% | -1% | 50% | 24.9% | -14% | 78% (active) | 49.6% | 25% | 75% (active) | 57.5%
[Cl][Pt+2][Cl].[NH-]C(c1ccccc1)C([NH-])c1ccccc1 (stereo unspecified) | -11% | 10% | -22.9% and 11% | 2% | -8% | -21.4% and 0.25% | -10% | 9% | 19% and 2.15% | -23% | -10% | 18.6% and 21.9% | -9% | 4% | -2.7% and -2.2% | -6% | 2% | -17.6% and 29.3%
CC(=O)Nc1ccc(/C=N/N=C(/N)N[N+](=O)[O-])cc1 | -7% | -1% | 61.5% | -7% | -2% | 63.8% | -5% | -1% | 52.9% | -1% | 1% | 83.8% (active) | -2% | -6% | 71.5% (active) | 1% | -9% | 81.3% (active)
CC(C)O.CC(C)O.OCCN(CCO)CCO.OCCN(CCO)CCO.[Ti+2] | 19% | 36% | 60% | 44% | 96% (active) | 31.6% | 11% | 20% | 52.9% | 34% | 70% (active) | 4.3% | 99% (active) | 99% (active) | 39.2% | 22% | 39% | 44.2%
CSc1nncc(=O)[nH]1.[Hg] | 99% (active) | 99% (active) | 99.2% (active) | 99% (active) | 99% (active) | 99.5% (active) | 100% (active) | 99% (active) | 99.5% (active) | 99% (active) | 99% (active) | 99.2% (active) | 99% (active) | 99% (active) | 99.2% (active) | 99% (active) | 99% (active) | 99.2% (active)
CN(C)C(=O)Oc1c(Cl)cc(Cl)c(Cl)c1Cl | 4% | 16% | 13.9% | 1% | 9% | -10.9% | 6% | 12% | 22% | 5% | 7% | 36.1% | 2% | 8% | -36% | 19% | 28% | 37.5%
CC/C(=C/c1ccc2c(c1)OCO2)[N+](=O)[O-] | 89% (active) | 99% (active) | 99.3% (active) | 59% | 99% (active) | 99.8% (active) | 68% | 99% (active) | 99.7% (active) | 28% | 100% (active) | 99.1% (active) | 83% (active) | 99% (active) | 98.5% (active) | 66% | 99% (active) | 99.4% (active)
O=C(N/N=C/c1cc(Cl)cc(Cl)c1[O-])c1ccccc1O.O=C(N/N=C/c1cc(Cl)cc(Cl)c1[O-])c1ccccc1O.[Mn+2] | 57% | 90% (active) | 66.8% | 88% (active) | 87% (active) | 91.3% (active) | 68% | 88% (active) | 47.1% | 77% (active) | 72% (active) | 85% (active) | 89% (active) | 80% (active) | 90.8% (active) | 56% | 87% (active) | 68.2%
C=C(C)C1(CCCC)C(=O)NC(=S)NC1=O | 0% | 60% | 29.9% | -18% | 49% | 11.8% | -14% | 61% | 34.8% | -18% | 51% | -28.1% | -7% | 45% | 39% | -2% | 85% (active) | 40%
O=c1oc2ccccc2c(O)c1C1c2c(c3ccccc3oc2=O)Oc2c1c(=O)oc1ccccc21 | 9% | 96% (active) | 85% (active) | 2% | 97% (active) | 91.2% (active) | 2% | 97% (active) | 88.5% (active) | 12% | 97% (active) | 87.3% (active) | 9% | 97% (active) | 84.9% (active) | 10% | 97% (active) | 92% (active)
Oc1c(Cl)c(Cl)c(Cl)c(Cl)c1Cl | 14% and 30% | 99% (active) and 100% (active) | 80.8% (active) and 99% (active) | 16% and 23% | 100% (active) and 99% (active) | 99.8% (active) and 99% (active) | 13% and 39% | 98% (active) and 99% (active) | 97.5% (active) and 99.2% (active) | 15% and 30% | 99% (active) | 99% (active) | 5% and 13% | 99% (active) | 99.4% (active) and 99% (active) | 21% and 40% | 99% (active) | 90% (active) and 99% (active)
CNC1=C(C)C(=O)C2=C(C1=O)C(COC(N)=O)C1(O)C3C(CN21)N3C (stereo unspecified) | 13% | 83% (active) | 72% (active) | 20% | 90% (active) | 74.9% (active) | 19% | 78% (active) | 69.8% | 9% | 84% (active) | 61.4% | 3% | 59% | 52.2% | 47% | 95% (active) | 83% (active)
CC(=O)C(Br)C(C)=O.CC(=O)C(Br)C(C)=O.CC(=O)C(Br)C(C)=O.[Rh] | 4% | -2% | 99.2% (active) | -22% | 1% | 99.6% (active) | -1% | 0% | 99.6% (active) | 4% | 4% | 93.7% (active) | 1% | -7% | 99.4% (active) | 6% | -18% | 99.2% (active)
C1CC[N-]CC1.CC(=N\O)/C(C)=N/O.CC(=N\O)/C(C)=N/O.OC1[CH-]CCCC1.[Co+2] | 22% | 20% | 23.9% | 5% | 16% | -1.95% | 28% | 25% | 13.9% | 17% | 28% | 76% (active) | 13% | 13% | -5.4% | 17% | 35% | 30.9%
Cc1ccc2ccccc2c1NC1=NCCO1 | 24% | 45% | -15.6% | 25% | 20% | -10.9% | 21% | 11% | -5.65% | 17% | 26% | 17% | 18% | 6% | 11.8% | 30% | 17% | -10.1%
